{
  "source": "paper PMC7862700",
  "about": "“An all-to-all approach to the identification of sequence-specific readers for epigenetic DNA modifications on cytosine”",
  "experiment_in_all_cases": "DAPPL (digital affinity profiling via proximity ligation, sequencing); 10 mM Tris-HCl pH 7.5, 50 mM NaCl, 1 mM DTT, 4% glycerol, room temperature, 30 min; GST-TFs on glutathione beads, 16-mer random dsDNA library, 0.1% formaldehyde crosslink after washing; high values mean tight binding",
  "conditions_in_all_cases": "protein: recombinant; tags: N-terminal GST; dsDNA, one strand shown",
  "key": {"[1]": {"biological_target": "T1, FLI1 (Homo sapiens, UniProt Q01543 1-452)", "T1 sequence": "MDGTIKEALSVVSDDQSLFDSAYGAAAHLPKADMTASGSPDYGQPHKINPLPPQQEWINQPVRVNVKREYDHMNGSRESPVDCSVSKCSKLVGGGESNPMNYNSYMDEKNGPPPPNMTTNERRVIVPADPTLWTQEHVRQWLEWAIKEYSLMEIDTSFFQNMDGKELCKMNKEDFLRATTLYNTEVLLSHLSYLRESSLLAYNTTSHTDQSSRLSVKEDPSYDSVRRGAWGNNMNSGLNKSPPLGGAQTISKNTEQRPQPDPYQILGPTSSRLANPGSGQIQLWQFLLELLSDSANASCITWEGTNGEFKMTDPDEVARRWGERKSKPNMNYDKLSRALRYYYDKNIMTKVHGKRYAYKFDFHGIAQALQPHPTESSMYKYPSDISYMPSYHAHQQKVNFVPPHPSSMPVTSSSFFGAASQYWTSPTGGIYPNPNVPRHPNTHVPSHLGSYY", "in_short": "(§1)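 GST fusions of human transcription factors were expressed in yeast and captured with glutathione beads. Once given DNA barcodes and pooled alongside a tag-only sample, they were incubated for 30 min at room temperature with 200 nmole of a random double-stranded 16-mer DNA library in Tris/NaCl/DTT/glycerol buffer, then washed, crosslinked (0.1% formaldehyde), proximity-ligated, PCR-amplified and sequenced on an Illumina NextSeq500. The binding signal of each hexamer is its read frequency for a factor divided by its frequency for the tag-only sample.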"}, "[2]": {"biological_target": "T2, ELK1 (Homo sapiens, UniProt P19419 1-428)", "T2 sequence": "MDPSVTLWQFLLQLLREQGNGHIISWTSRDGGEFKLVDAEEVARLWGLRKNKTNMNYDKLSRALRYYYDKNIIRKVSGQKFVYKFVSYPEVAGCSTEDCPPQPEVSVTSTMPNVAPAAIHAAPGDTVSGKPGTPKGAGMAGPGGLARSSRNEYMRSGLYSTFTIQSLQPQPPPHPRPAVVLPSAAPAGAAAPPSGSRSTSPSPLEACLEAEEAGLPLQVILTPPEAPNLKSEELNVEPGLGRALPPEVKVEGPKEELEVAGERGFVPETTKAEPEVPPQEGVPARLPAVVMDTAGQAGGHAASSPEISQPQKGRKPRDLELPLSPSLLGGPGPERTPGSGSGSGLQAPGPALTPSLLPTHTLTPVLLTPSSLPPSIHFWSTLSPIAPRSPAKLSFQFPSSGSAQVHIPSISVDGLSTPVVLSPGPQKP", "in_short": "as §1"}, "[3]": {"biological_target": "T3, GABPA (Homo sapiens, UniProt Q06546 1-454)", "T3 sequence": "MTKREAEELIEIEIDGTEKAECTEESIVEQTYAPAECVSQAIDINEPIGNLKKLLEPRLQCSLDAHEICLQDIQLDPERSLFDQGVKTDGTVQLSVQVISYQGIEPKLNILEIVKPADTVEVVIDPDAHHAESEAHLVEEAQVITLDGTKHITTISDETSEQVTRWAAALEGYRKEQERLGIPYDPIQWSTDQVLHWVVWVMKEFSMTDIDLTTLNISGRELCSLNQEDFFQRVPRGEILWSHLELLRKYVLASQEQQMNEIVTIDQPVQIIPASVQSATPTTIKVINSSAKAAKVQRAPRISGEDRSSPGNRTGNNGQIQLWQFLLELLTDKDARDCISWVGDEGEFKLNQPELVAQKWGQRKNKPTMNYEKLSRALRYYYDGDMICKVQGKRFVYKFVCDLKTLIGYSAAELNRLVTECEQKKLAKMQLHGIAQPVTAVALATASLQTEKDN", "in_short": "as §1"}, "[4]": {"biological_target": "T4, ERG (Homo sapiens, UniProt P11308 1-479)", "T4 sequence": "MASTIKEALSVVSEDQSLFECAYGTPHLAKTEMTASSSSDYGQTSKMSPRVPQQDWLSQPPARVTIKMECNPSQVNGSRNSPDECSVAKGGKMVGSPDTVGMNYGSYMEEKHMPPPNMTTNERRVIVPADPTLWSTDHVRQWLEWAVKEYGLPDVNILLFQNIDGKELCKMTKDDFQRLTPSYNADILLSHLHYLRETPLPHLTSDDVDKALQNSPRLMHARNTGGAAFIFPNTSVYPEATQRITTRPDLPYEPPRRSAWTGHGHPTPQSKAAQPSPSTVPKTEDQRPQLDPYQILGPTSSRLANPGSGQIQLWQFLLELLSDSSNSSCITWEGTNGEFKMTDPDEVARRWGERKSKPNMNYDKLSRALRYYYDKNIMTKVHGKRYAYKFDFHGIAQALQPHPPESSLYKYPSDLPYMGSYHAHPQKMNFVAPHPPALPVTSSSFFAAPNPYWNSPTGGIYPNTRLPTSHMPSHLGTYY", "in_short": "as §1"}, "[5]": {"biological_target": "ELF1 (Homo sapiens, UniProt P32519 1-619)", "sequence (P32519 whole entry)": "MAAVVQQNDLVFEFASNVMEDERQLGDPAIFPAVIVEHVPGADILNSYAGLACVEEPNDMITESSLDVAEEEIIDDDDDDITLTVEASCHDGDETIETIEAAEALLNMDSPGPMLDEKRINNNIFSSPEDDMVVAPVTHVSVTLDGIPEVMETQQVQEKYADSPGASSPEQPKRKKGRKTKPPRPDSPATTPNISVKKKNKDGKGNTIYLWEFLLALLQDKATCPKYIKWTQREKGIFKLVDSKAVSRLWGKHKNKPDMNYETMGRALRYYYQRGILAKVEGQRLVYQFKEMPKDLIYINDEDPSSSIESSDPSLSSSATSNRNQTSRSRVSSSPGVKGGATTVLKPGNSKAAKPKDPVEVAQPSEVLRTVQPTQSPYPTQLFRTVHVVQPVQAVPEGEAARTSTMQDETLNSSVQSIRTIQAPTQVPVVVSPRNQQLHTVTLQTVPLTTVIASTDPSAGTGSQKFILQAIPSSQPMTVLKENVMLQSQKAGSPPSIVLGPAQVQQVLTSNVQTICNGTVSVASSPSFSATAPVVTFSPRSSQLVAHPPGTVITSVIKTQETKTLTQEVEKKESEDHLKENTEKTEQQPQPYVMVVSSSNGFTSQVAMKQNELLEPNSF", "in_short": "as §1"}, "[6]": {"biological_target": "T5, EHF (Homo sapiens, UniProt Q9NZC4 1-300)", "T5 sequence": "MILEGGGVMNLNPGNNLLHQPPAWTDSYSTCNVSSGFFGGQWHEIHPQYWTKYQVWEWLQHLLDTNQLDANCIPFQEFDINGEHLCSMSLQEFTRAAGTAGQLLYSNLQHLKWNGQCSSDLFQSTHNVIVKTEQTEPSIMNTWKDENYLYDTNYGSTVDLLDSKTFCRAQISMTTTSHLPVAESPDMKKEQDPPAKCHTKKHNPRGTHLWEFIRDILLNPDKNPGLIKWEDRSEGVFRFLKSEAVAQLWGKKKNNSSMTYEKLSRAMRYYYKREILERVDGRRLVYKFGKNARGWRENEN", "in_short": "as §1"}, "[7]": {"biological_target": "SPI1 (Homo sapiens, UniProt P17947 1-270)", "in_short": "as §1"}, "[8]": {"biological_target": "SPIB (Homo sapiens, UniProt Q01892 1-262)", "sequence (Q01892 whole entry)": "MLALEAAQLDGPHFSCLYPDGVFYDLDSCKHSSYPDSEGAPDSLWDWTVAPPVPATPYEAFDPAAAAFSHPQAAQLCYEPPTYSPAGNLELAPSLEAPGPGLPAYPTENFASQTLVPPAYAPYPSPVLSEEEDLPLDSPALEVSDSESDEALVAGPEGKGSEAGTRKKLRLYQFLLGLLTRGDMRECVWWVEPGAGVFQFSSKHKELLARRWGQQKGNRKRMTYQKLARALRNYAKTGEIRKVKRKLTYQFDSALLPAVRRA", "in_short": "as §1"}, "[9]": {"biological_target": "T6, ELK3 (Homo sapiens, UniProt P41970 1-407)", "T6 sequence": "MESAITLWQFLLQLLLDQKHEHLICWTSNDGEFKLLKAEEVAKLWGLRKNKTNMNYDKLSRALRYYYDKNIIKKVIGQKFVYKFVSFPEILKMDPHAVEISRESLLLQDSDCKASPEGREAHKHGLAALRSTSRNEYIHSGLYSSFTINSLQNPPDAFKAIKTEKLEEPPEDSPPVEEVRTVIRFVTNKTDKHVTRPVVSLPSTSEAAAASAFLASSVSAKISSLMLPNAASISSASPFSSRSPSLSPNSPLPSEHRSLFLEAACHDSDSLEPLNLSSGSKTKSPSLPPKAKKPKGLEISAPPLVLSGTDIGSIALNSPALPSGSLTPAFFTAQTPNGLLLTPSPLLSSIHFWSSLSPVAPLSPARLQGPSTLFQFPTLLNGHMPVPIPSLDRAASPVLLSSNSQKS", "in_short": "as §1"}},
  "data": [
    {"sequence": "TGTTGC", "values": [
      {"measurement": "binding signal", "setting": "[1]", "value": "1.33 fold enrichment (6-mer frequency, TF over GST control)"},
      {"measurement": "binding signal", "setting": "[2]", "value": "1.32 fold enrichment (6-mer frequency, TF over GST control)"},
      {"measurement": "binding signal", "setting": "[3]", "value": "1.33 fold enrichment (6-mer frequency, TF over GST control)"},
      {"measurement": "binding signal", "setting": "[4]", "value": "1.3 fold enrichment (6-mer frequency, TF over GST control)"},
      {"measurement": "binding signal", "setting": "[5]", "value": "1.31 fold enrichment (6-mer frequency, TF over GST control)"},
      {"measurement": "binding signal", "setting": "[6]", "value": "1.3 fold enrichment (6-mer frequency, TF over GST control)"},
      {"measurement": "binding signal", "setting": "[7]", "value": "1.33 fold enrichment (6-mer frequency, TF over GST control)"},
      {"measurement": "binding signal", "setting": "[8]", "value": "1.35 fold enrichment (6-mer frequency, TF over GST control)"},
      {"measurement": "binding signal", "setting": "[9]", "value": "1.4 fold enrichment (6-mer frequency, TF over GST control)"}
    ]}
  ]
}
